Experimental findings from PubChem BioAssay AID618 (Sanford-Burnham Center for Chemical Genomics, 2007) are described below.

In all, about 87,000 compounds went through this assay and about 540 (0.62%) were called active. No rule for the calls is given here. The full list was thinned out, with actives kept by preference. Measured potencies and affinities stand elsewhere.

This test can be described thus: inhibitors of MT1-MMP promoter transcription, cell-based, luciferase reporter, luminescence (AID 618).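 Also: actives suppress MT1-MMP promoter-driven transcription so potencies describe inhibitors.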 The note with it: MT1-MMP promoter luciferase reporter cells. A general note: A reporter such as luciferase makes a cellular process visible.
`CCCNC(=O)Cn1cnc2sc(C(=O)NCCN(CC)CC)c(C)c2c1=O`: the compound was called inactive.
Under `CCCOc1ccccc1C1CC(=O)NC2=C1C(=O)CCC2` (stereo not drawn) stands “inactive”.
`C=CCn1c(SCc2cc(=O)n3ccsc3n2)nc2scc(C3CC3)c2c1=O`: the call was inactive.
On to `Cc1cc(=O)[nH]c(-n2nc(C)cc2C)n1`, for which the compound was called inactive.
As for `CCOC(=O)c1c(NC(=O)CCl)sc(C(=O)N(CC)CC)c1C`, the compound was called active.
On to `COc1cccc(-c2noc(-c3cccnc3)n2)c1`, for which the compound was classed as inactive.
On to `NS(=O)(=O)c1ccc(Nc2nc(-c3ccc4ccccc4c3)cs2)cc1`, for which the compound was classed as inactive.
Turning to `CCOc1ccc2nc(NC(=O)c3cnc(C)cn3)sc2c1`, the compound was classed as inactive.
In the case of `COCCn1c(SCC(=O)N2CCC(C)CC2)nc2ccccc2c1=O`, the outcome was inactive.
Under `O=C(Nc1nccs1)c1ccc(COc2ccccc2Br)o1` stands “inactive”.
In the case of `COc1ccc(CS(=O)(=O)/C(Cl)=C(/Cl)C(=O)Nc2ccc(OC)nc2)cc1`, the compound was classed as active.
`CCOC(=O)c1c(C)cc(=O)oc1C`: the compound was classed as inactive.
For `CC(C)N=Cc1c(O)[nH]c2ccccc12`, the compound was classed as inactive.
As to `Cc1ccc(-c2nc(CS(=O)(=O)CC(=O)NC3CCCCC3C)c(C)o2)cc1` (stereo not drawn), the compound was classed as inactive.
Under `O=c1c2ccccc2nc2c3ccccc3c3nncn3n12` stands “inactive”.
With `Cc1cc(C(=O)Nc2ccc3c(c2)OCCO3)co1`, the result was inactive.
For the compound `COCCOC(=O)c1[nH]c2c(c1C)C(=O)CC(c1ccco1)C2` (stereo not drawn), the outcome was active.
In the case of `Cc1c(C(=O)N2CCOCC2)[nH]c2c1C(=O)CC(c1ccccc1Cl)C2` (stereo not drawn), the call was inactive.
Take `COc1ccc(C(=O)N2CCN(C(=O)c3cc(OC)c(OC)c(OC)c3)CC2)cc1`: the outcome was inactive.
Consider `CCCc1ccc(-c2ccc(C(=O)O)cc2)nc1`, for which the outcome was inactive.
As for `Cc1cc(=O)oc2cc(OCC(=O)Nc3nnc(C(C)C)s3)ccc12`, the entry is “inactive”; as for `Cc1ccc(-c2noc(-c3ccccc3Br)n2)cc1`, “inactive”; as for `COc1ccc(-n2nnnc2S(=O)(=O)CC(=O)N2CCCCC2)cc1`, “active”.
`CCCCCc1ccc(-c2ccc(=O)[nH]n2)cc1`: the compound was called inactive.
In the case of `O=C(Nc1nc2ccccc2s1)c1ccc(Cl)s1`, the outcome was inactive.
Under `C/C=C/c1ccc(OCCCNC)c(OC)c1` stands “inactive”; under `COc1ccccc1C(=O)Nc1ccc2c(c1)nc1n2CCSC1`, “inactive”.
As to `CS(=O)(=O)N1CCC(C(=O)N2CCc3ccccc3C2)CC1`, the compound was called inactive.
With `CC(C)OC(=O)C(C)Oc1ccc(C(=O)NCCc2ccccc2)cc1` (stereo not drawn), the call was inactive.
Consider `C=CCOc1ccc2nc(NC(=O)OC)[nH]c2c1`, for which the outcome was active.
With `Cn1c(SCc2ccon2)nc2ccccc2c1=O`, the result was inactive.
With `Cc1[nH]nc2c1C(c1ccc(Cl)cc1)C(C#N)=C(N)O2` (stereo not drawn), the compound was called inactive.
As for `CCOC(=O)c1cnn(CCOC(=O)Cc2cccs2)c1NC(=O)Cc1cccs1`, the entry is “inactive”.
Under `CC(=O)c1ccc(Oc2cc(C)nc(-n3nc(C)cc3C)n2)cc1` stands “active”; under `CCOC(=O)c1[nH]c2c(c1C)C(=O)CC(c1ccc(F)cc1)C2` (stereo not drawn), “active”.
Consider `CC(C)(C)c1ccc(C(=O)Nc2cnccn2)cc1`, for which the call was active.
Take `C=CCOc1cc(C)nc(-c2ccccc2O)n1`: the result was inactive.
Turning to `COC(=O)c1ccccc1NC(=O)CSc1nnc(-c2ccc(C)cc2)o1`, the call was inactive.
`COCCCN1C(=O)C(=O)/C(=C(/O)c2ccc(OC(C)C)cc2)C1c1cccnc1` (stereo not drawn): the call was inactive.
As to `Cc1ccc2nc(NC(=O)c3cccs3)sc2c1`, the outcome was active.
Take `O=C(NCc1ccc(F)cc1)C1CCC(=O)N1CCc1ccccc1` (stereo not drawn): the compound was called inactive.
Turning to `CS(=O)(=O)c1ccc2nc(NC(=O)c3cccs3)sc2c1`, the result was active.
Under `Cc1ccc2cc(CN(CC3CCCO3)S(=O)(=O)c3c(C)ccc4nsnc34)c(=O)[nH]c2c1` (stereo not drawn) stands “inactive”.
Under `O=C(Nc1ccc(CN2CCOCC2)cc1)c1cc2ccccc2o1` stands “inactive”; under `CCc1ccc(-c2nn[nH]n2)cc1`, “inactive”.
For `O=C(COC(=O)c1cccs1)c1ccccc1`, the compound was called inactive.
For `O=C(Nc1cccnc1)c1noc2c1CCCCC2`, the result was inactive.
Turning to `Cc1ccc(C(=O)c2c(C)oc3c2C(=O)C(=O)c2ccccc2-3)cc1`, the compound was classed as inactive.
Under `CCn1c(CCNC(=O)c2cccs2)nnc1SCC(=O)NC1CCCCC1` stands “inactive”; under `COCCOC(=O)C1=C(C)NC2=C(C(=O)CCC2)C1c1cc2c(cc1Br)OCO2` (stereo not drawn), “inactive”; under `Cc1nnc(SCCn2c(N3CCN(C)CC3)nc3c2c(=O)[nH]c(=O)n3C)s1`, “inactive”.
As for `O=C(OCc1ccccn1)c1ccc(COc2ccccc2Cl)o1`, the entry is “inactive”; as for `COC(=O)CNC(=O)[C@@]1(C)C=C[C@@H](Cc2ccccc2)N1C(C)=O`, “inactive”.
Under `COCCn1c(-c2ccccc2F)n[nH]c1=S` stands “inactive”.
`O=C(NCCN1CCOCC1)c1ccc2ccccc2n1`: the call was inactive.
`N=c1n(CCN2CCOCC2)c2ccccc2n1Cc1ccccc1Br`: the compound was classed as inactive.
As for `COc1ccc(C2C(=O)c3ccccc3C2=O)c(OC)c1`, the entry is “inactive”.
Under `Cc1cc(/C=N/n2cnnc2)c(C)n1-c1ccc(OCc2ccc(Cl)cc2)cc1` stands “inactive”; under `COc1ccc(CNC(=O)c2ccc3c(c2)N(C)C(=O)CS3=O)cc1` (stereo not drawn), “inactive”.
As for `CCC(=O)Nc1ccc(NC(=O)c2ccccn2)cn1`, the compound was classed as inactive.
For `COc1ccc(-c2nn(-c3ccccc3)cc2C(=O)N2CCOCC2)cc1`, the outcome was inactive.
On to `Cc1ccc2nc(-c3cccc(S(=O)(=O)N(C)C)c3)cn2c1`, for which the result was inactive.
On to `O=C(c1cc(-c2ccc(Cl)cc2)on1)N1CCOCC1`, for which the outcome was inactive.
As for `COc1ccc(CCNc2oc(-c3ccco3)nc2C#N)cc1`, the call was inactive.
Regarding `Cc1ccccc1NS(=O)(=O)c1ccc(N2CCCC2=O)cc1`, the compound was classed as inactive.
Turning to `Brc1ccc(OCc2nc(-c3ccccn3)n[nH]2)cc1`, the call was inactive.
Turning to `O=C(CN1C(=O)C2C3C=CC(C3)C2C1=O)Nc1nc2ccccc2[nH]1` (stereo not drawn), the result was inactive.
For the compound `COc1cccc(-c2cc(C(=O)Nn3cnnc3)c3ccccc3n2)c1`, the result was inactive.
As for `COC(=O)c1sc(NC(=O)c2cc3c(s2)CCCC3)nc1C`, the outcome was inactive.
As for `Cn1c(C(=O)NCCN2CCCCCC2)cc2c(=O)n(C)c3ccccc3c21`, the result was inactive.
With `CCOC(=O)N1CCN(C(=O)c2ccc(N(Cc3ccc(C)cc3)S(C)(=O)=O)cc2)CC1`, the compound was called inactive.
For `O=S(=O)(Nc1ccc(-c2nc3cccnc3s2)cc1)c1cccs1`, the result was inactive.
Turning to `Cc1nc(-c2cccc(NC(=O)c3cccs3)c2)cs1`, the outcome was inactive.
For the compound `Cc1cc(-c2csc(N)n2)c(C)n1C`, the call was inactive.
For `c1ccc(-c2nnc(-c3ccccc3)o2)cc1`, the compound was classed as inactive.
Regarding `O=C(CCl)N(c1ccc(Cl)cc1)c1c[nH]c2ccccc12`, the compound was called active.
Regarding `COc1ccc(-c2noc(-c3ccc4c(c3)OCO4)n2)cc1`, the call was inactive.
In the case of `CCN(CC)CCNC(=O)c1sc2nc(-c3ccccc3)cn2c1C`, the compound was called inactive.
In the case of `COC(=O)c1nn(-c2ccc3c(c2)OCO3)cc1O`, the compound was classed as inactive.
For the compound `O=C(c1ccccc1F)N1CCN(c2cccc(C(F)(F)F)c2)CC1`, the compound was classed as inactive.
On to `Nc1cc(N)cc(-c2nc3ccccc3o2)c1`, for which the outcome was inactive.
`CCOc1ccc(OCc2cccc(C(=O)O)c2)cc1`: the compound was called active.
On to `COc1ccc(OC)c(CNn2c(-c3cccc(C)c3)nc3ccccc3c2=O)c1`, for which the compound was called inactive.
Turning to `c1ccc(-c2noc(-c3cccnc3)n2)nc1`, the outcome was inactive.
`CCC1CCCCN1C(=O)CSc1nnc(-c2ccc3c(c2)OCCO3)o1` (stereo not drawn): the outcome was inactive.
As to `Cc1ccc(NC2=NC(c3ccc(O)cc3)n3c(nc(C)cc3=O)N2)cc1` (stereo not drawn), the result was inactive.
As to `CCOc1ccccc1N1CCN(C(=O)C2c3ccccc3Oc3ccccc32)CC1`, the compound was classed as inactive.
`Cc1ccc(Cn2c(NCCc3ccccc3)nc3c2c(=O)n(C)c(=O)n3C)cc1`: the outcome was inactive.
As to `OCCN1CCN(CCCN2c3ccccc3Sc3ccc(C(F)(F)F)cc32)CC1`, the compound was classed as active.
Under `CCC(=O)c1ccc(OCC(O)CN2CCN(C(c3ccccc3)c3ccccc3)CC2)cc1` (stereo not drawn) stands “inactive”.
Turning to `Cc1ccc(OCC(=O)Nc2ccc(N3CCOCC3)cc2)cc1`, the compound was classed as inactive.
Regarding `CCCC1(C(=O)OC)NC(c2cc(OC)c(OC)c(OC)c2)C2C(=O)N(CC)C(=O)C21` (stereo not drawn), the call was inactive.
Turning to `COCCCNC(=O)Cn1nnc(-c2ccccc2NC(=O)c2ccccc2F)n1`, the compound was called inactive.
On to `Fc1ccc(-c2cc(C(F)(F)F)nc(N3CCCCC3)n2)cc1`, for which the compound was called inactive.
On to `COc1ccc(CNC(=O)[C@H](C)[C@H]2C[C@]2(C)[C@H](NC(=O)OCc2ccccc2)c2ccccc2)cc1OC`, for which the compound was classed as inactive.
`CCOC(=O)c1c(C)[nH]c(C(=O)Nc2ccc3c(c2)OCO3)c1C`: the result was inactive.
As for `COc1ccc(-c2nc(-c3ccccc3)no2)c(OC)c1`, the outcome was active.
Turning to `Cc1ccc(-n2nc(C)c3c(C)cc(=O)[nH]c32)cc1`, the compound was classed as inactive.
Take `O=C(CCl)Nc1cc(-c2ccccc2)nn1-c1ccccc1`: the compound was called active.
Regarding `O=c1[nH]c(NCCO)nc2ncn(Cc3ccccc3)c12`, the outcome was inactive.
`COC(=O)CSc1nnc2n1C(C)(C)Cc1ccccc1-2`: the result was inactive.
As for `CCOC(=O)c1ccc(NC(=O)N2CCc3ccccc32)cc1`, the compound was classed as inactive.
In the case of `CC(=O)c1ccc(NC(=O)CSc2nnc(NC(=O)CN3CCOCC3)s2)cc1`, the compound was classed as inactive.
With `COC(=O)C1=C(C)NC(C)=C(C(=O)OC)C1c1ccc2ccccc2n1`, the compound was called inactive.
`CN(C)S(=O)(=O)c1ccc2nc(NC(=O)c3cccs3)sc2c1`: the outcome was inactive.
Under `CCC(C)(C)n1nnnc1CN1CCC(c2nc3ccc(C)cc3[nH]2)CC1` stands “inactive”; under `CCCCN1CC(C(=O)NCc2ccc(C)cc2)CC1=O` (stereo not drawn), “inactive”.
Regarding `Cc1ccc2nc(/C(C#N)=C\c3ccc(N4CCOCC4)o3)[nH]c2c1`, the compound was called inactive.
As for `C=CCNc1nc(N(c2ccccc2)c2ccccc2)nc(-n2ccnc2)n1`, the entry is “inactive”; as for `CC(=O)Nc1ccc(-c2nnn(CC(=O)c3ccccc3)n2)cc1Cl`, “inactive”.
In the case of `CCOc1ccc(CCNC(=O)C(O)c2ccccc2)cc1` (stereo not drawn), the compound was called inactive.
Regarding `Cc1ccc2c(c1)c1c3n2CCN(C(=O)C2CC2)C3CCC1` (stereo not drawn), the outcome was inactive.
Regarding `Cc1ccc(C(=O)N2c3ccccc3N(Cc3ccccc3)C(=O)C2(C)C)cc1`, the compound was called inactive.
For the compound `CCOc1cc(/C=N/n2cnnc2)ccc1O`, the compound was classed as inactive.
On to `CC(=O)Nc1ccccc1OCC(=O)c1cc(C)n(Cc2cccs2)c1C`, for which the compound was classed as inactive.
For the compound `Cc1sc(NC(=O)c2ccccc2)c(C(=O)NC(C)C)c1C`, the compound was classed as inactive.
Consider `CN(C)c1nc(SCc2ccccc2)nc(N2CCOCC2)n1`, for which the compound was classed as inactive.
Consider `CN1CCC(C2(O)c3ccccc3CSc3sccc32)CC1` (stereo not drawn), for which the call was inactive.
As to `O=C(CSc1nnc(Cc2ccccc2)o1)NC1CCCCC1`, the outcome was inactive.
As to `Cc1cccc(N2CCN(C(=O)c3ccncc3)CC2)c1C`, the result was inactive.
Take `N#CC1=C(N)C(C#N)(C#N)[C@H](c2ccoc2)[C@H]2CN(Cc3ccccc3)CC=C12`: the compound was classed as active.
For `CC1=NC(=O)C(N=Nc2ccccc2)N1c1ccccc1` (stereo not drawn), the result was inactive.
In the case of `O=C(NCc1ccc2c(c1)OCO2)C1(S(=O)(=O)c2ccccc2)CC1`, the compound was called inactive.
